# Reference: PubChem BioAssay AID504834 (National Center for Advancing Translational Sciences (NCATS), 2011)
# The whole screen tested about 320,000 compounds, of which about 22,000 (6.9%) were called active. Entries that show only a call come without a potency. Not shown: some 27% with an inconclusive outcome. The full list was thinned out, with actives kept by preference. Values without a mark were called inactive. The call rests on the fitted dose curve; in most records, active means well fitted inhibition curve with a large enough effect; inconclusive means small, poorly fitted or top-dose-only effect, or another doubt; inactive means no such curve, though single readings can be large or run the other way.
# Assay: Primary qHTS for delayed death inhibitors of the malarial parasite plastid, 96 hour incubation
# Details: P. falciparum luciferase reporter growth; series mostly up to 28.7 µM
# Method in brief: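 Compounds incubated with erythrocytes infected by luciferase-expressing P. falciparum (2% hematocrit, 0.05% parasitemia final) for 96 hours, 37 C in 5% CO2. Growth inhibition scored as decreased luciferase luminescence.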
# Potency means the concentration at half of the fitted maximal effect.
Compound,Potency,"activity change, negative = inhibition"
CCO[C@@H]1OC(C(N)=O)=C[C@H](c2ccc(Br)cc2)[C@H]1CCCO,inactive,–
Cc1cc(C)c(NC(=O)CN2C(=O)NC(Cc3ccccc3)C2=O)c(C)c1 (stereo unspecified),inactive,–
N=c1c2c3c(sc2ncn1N)CCCC3,inactive,–
COc1ccc(CN(C)C(=O)c2cc(-c3ccc(C)cc3C)nc3ccccc23)c(OC)c1OC,13.1 µM (active),–
Cc1sc2ncn(CC(=O)NCCCC(=O)NCc3ccc(F)cc3)c(=O)c2c1C,inactive,–
O=S(=O)(c1cccs1)N1CCN(CCOc2ccccc2)CC1,inactive,–
O=C(Nc1ccccc1N1CCN(C(=O)c2ccccc2)CC1)c1ccco1,inactive,–
COc1ccc(NC(=O)CSc2nnc(Cc3ccccc3)c(=O)n2N)cc1,inactive,–
CCN(CC)S(=O)(=O)c1ccc(Cl)c(C(=O)NCCN2CCOCC2)c1,inactive,–
CC(=O)N1CC[n+]2c(-c3ccc([N+](=O)[O-])cc3)csc21,inactive,–
CC(NC(=O)c1cc(=O)[nH]c2ccccc12)c1ccc(F)cc1F (stereo unspecified),inactive,–
Cc1ccc(OCC(=O)OC(C)CN(C)Cc2ccccc2)cc1 (stereo unspecified),inactive,–
COc1ccc(NC(=O)CS(=O)(=O)c2ccccc2)cc1,inactive,–
COCCN(CCOC)c1nc(N)c2c(N)nc3c(c2c1C#N)CC(=O)N3Cc1ccc(Cl)cc1,2.62 µM (active),–
Cc1ccc(C(=O)N/C(=C/c2ccc(-c3cccc([N+](=O)[O-])c3)o2)C(=O)NCCCN(C)C)cc1,inactive,–
CCOc1ncccc1C(=O)OCC(=O)Nc1cccc(S(=O)(=O)N2CCCCCC2)c1,inactive,–
COc1ccc(S(=O)(=O)N(C)CC(=O)NCCCN2CCOCC2)cc1Cl,inactive,–
O=C(NCC1CCN(Cc2ccccc2Cl)CC1)Nc1cccc(Cl)c1,1.65 µM (active),–
COc1ccc(Cl)cc1C(=O)NNC(=S)NC1CCCC1,inactive,–
Cc1ccc(CNS(=O)(=O)c2ccc3c(c2)N(C)CCO3)cc1,inactive,–
CCc1nc2ccc(C(=O)N3CCN(c4cccc(Cl)c4)CC3)cc2nc1CC,7.38 µM (active),–
CCN(CC)S(=O)(=O)c1ccc(N2CCOCC2)c(NC(=O)C2COc3ccccc3O2)c1 (stereo unspecified),inactive,–
CCc1c(C)nc2cc(C)[nH]n2c1=O,3.7 µM (active),–
CC(C)=N/N=C1/NC(=O)C(Cc2ccccc2)S1 (stereo unspecified),inactive,–
CC1CC(C)CN(C(=O)CCNC(=O)Cn2cnc3ccccc3c2=O)C1 (stereo unspecified),inactive,–
COc1ccc(NC(=O)C(C)N2c3cccc4cccc(c34)S2(=O)=O)c(OC)c1 (stereo unspecified),2.94 µM (active),–

Compound,Potency,"activity change, negative = inhibition"
Cc1cc(C)c(C(=O)CSc2nc(C)cc(=O)[nH]2)c(C)c1,inactive,–
CCCCn1c(N)c(N(CCC(C)C)C(=O)CC2OC(=O)c3ccccc32)c(=O)[nH]c1=O (stereo unspecified),4.65 µM (active),–
c1ccc2cc(CCCc3cc4ccccc4cn3)ncc2c1,inactive,–
O=C(Nn1cnnc1)c1cc(Cl)ccc1Cl,inactive,–
CC(C)Oc1ccc(/C=N/NC(=O)c2nnn(-c3nonc3N)c2CN(C)C2CCCCC2)cc1,inactive,–
Cc1cc(/C=C2/SC(=O)N(CC(=O)N3CCCC3)C2=O)c(C)n1C,inactive,–
O=C(Nc1ccc(C(=O)N2CCCCC2)cc1)c1cccc([N+](=O)[O-])c1,inactive,–
CCOC(=O)CN/C=C(\C#N)c1ccc(F)cc1,inactive,–
COCCCn1c(SCC(=O)Nc2ccccc2)nnc1-c1ccncc1,inactive,–
Cc1cc(N2CCN(c3ccccc3)CC2)nc(N2CCOCC2)n1,inactive,–
CC(=O)c1ccc(NC(=O)Cn2c(=O)oc3ccccc32)cc1,inactive,–
COc1cccc(C(=O)CC(=O)C(=O)Nc2ccc([N+](=O)[O-])cc2C)c1,inactive,–
O=C(OCC(=O)N1CCc2ccccc21)C1CCCN1S(=O)(=O)c1ccc(Cl)cc1 (stereo unspecified),inactive,–
COc1cccc(N(CC(=O)NC2CCCC2)C(=O)Cn2nnc(-c3ccc(C)o3)n2)c1,11.7 µM (active),–
O=C(Nc1ccccc1N1CCOCC1)c1ccncc1,inactive,–
CC(C)N(C(=O)c1ccc(-c2ccccc2F)cc1)C(C)C,4.65 µM (active),–
CCOC(=O)N1CCN(C(=O)COC(=O)c2cccc(S(C)(=O)=O)c2)CC1,inactive,–
CCn1c(C)cc(=O)cc1-c1ccc(Cl)cc1,inactive,–
CCCCn1c(SCC(=O)N2CCOCC2)nc2c1c(=O)n(C)c(=O)n2C,11.7 µM (active),–
Fc1ccccc1/C=C1\CCCC2=C1Nc1ncnn1C2c1ccccc1F (stereo unspecified),1.04 µM (active),–
C=CCn1c(SCCOc2ccc(OC)cc2)nnc1C(NC(=O)c1ccc(OC)cc1)C(C)C (stereo unspecified),10.4 µM (active),–
Cc1cccc(C(=O)NCc2nnc(SC(C)C(=O)Nc3nnc(C)s3)n2C)c1 (stereo unspecified),inactive,–
O=C(c1cc(COc2cccc(C(F)(F)F)c2)on1)N1CCSCC1,inactive,–
O=C(COC(=O)Cc1ccccc1F)NNC(=O)c1ccc(Cl)cc1,inactive,–
O=C(NCc1cc(F)cc(C(F)(F)F)c1)C1CCC(=O)N(C2CCCC2)C1 (stereo unspecified),inactive,–
C[C@H]1CCC(=O)N([C@H](CSc2ccccc2)Cc2ccccc2)CC1,11.7 µM (active),–

Compound,Potency,"activity change, negative = inhibition"
O=C(Nc1ccccc1F)C1C2C=CC3(O2)C1C(=O)N(c1cccnc1)C3C(=O)NC1CCCCC1 (stereo unspecified),13.1 µM (active),–
CCc1cc(=O)oc2c(C)c(OCC(=O)N3CC[C@@]4(O)CCCC[C@H]4C3)ccc12,inactive,–
Cc1cccn2c(=O)c3cc(C(=O)NC4CCCCC4)sc3nc12,inactive,–
O=C(NCCS(=O)(=O)N1CCN(c2ccccc2F)CC1)c1ccc(Br)o1,inactive,–
COc1ccccc1/C=N/N1CCN(Cc2ccccc2Cl)CC1,inactive,–
CSc1n[nH]c(=S)n1N,inactive,–
O=C1C(=O)N(CCCN2CCOCC2)C(c2ccc([N+](=O)[O-])cc2)/C1=C(\O)c1ccc2c(c1)OCCO2 (stereo unspecified),inactive,–
NCC(=O)c1cccc2ccc[n+]([O-])c12,inactive,–
COc1ccccc1C(=O)NC(=S)NC12CC3CC(CC(C3)C1)C2,inactive,–
Fc1cnc(N2CCOCC2)nc1NCc1ccccc1,2.94 µM (active),–
NC(=O)c1nsc(C(=O)N(CCCN2CCOCC2)C(C(=O)NC2CCCCC2)c2ccc(Cl)cc2)c1N (stereo unspecified),inactive,–
CC(=O)n1cc([C@@H]2C=C(C(=O)N3CCN(Cc4ccc5c(c4)OCO5)CC3)O[C@H](OCc3ccc(CO)cc3)C2)c2ccccc21,1.65 µM (active),–
CCOC(=O)N1CCN(C(=O)C2CC(c3ccc(F)cc3)=NO2)CC1 (stereo unspecified),4.65 µM (active),–
Cc1ccc(F)cc1NC(=O)c1ccc2c(c1)OCO2,inactive,–
O=C(Nc1cccc(Cl)c1)c1cc(S(=O)(=O)N2CCCCC2)c[nH]1,inactive,–
Cc1ccc(S(=O)(=O)/N=C(\N)c2ccc(F)cc2)cc1,inactive,–
CC(=O)c1ccccc1NC(=O)C1CC(=O)N(c2ccc3c(c2)OCCO3)C1 (stereo unspecified),inactive,–
COc1ccc(-n2nc(C(=O)NCC(=O)N3CCCCCC3)c3ccccc3c2=O)cc1Cl,2.33 µM (active),–
Cn1nc(-c2ccccc2)c2cc([N+](=O)[O-])ccc21,9.28 µM (active),–
Cn1c(CC2Sc3ccccc3NC2=O)nnc1SCC(=O)c1ccc(Cl)cc1 (stereo unspecified),inactive,–
C[C@H](NC(=O)[C@@H]1Cc2ccccc2CN1C(=O)OC(C)(C)C)C(=O)NC1CCCC1,inactive,–
O=C1CCC(=O)N(O)CCCCCNC(=O)CCC(=O)N(O)CCCCCNC(=O)CCC(=O)N(O)CCCCCN1,10.4 µM (active),–
Cc1csc2nc(COC(=O)c3cccc(N(C)C)c3)cc(=O)n12,inactive,–
CCc1nc2sc(C(=O)O)c(N)c2c2c1CCCC2,inactive,–
COc1ccc(-c2nn(-c3ccccc3)cc2/C=N/Nc2ccccn2)cc1OC,3.7 µM (active),–
COCCN1C(=O)N(c2ccc(Cl)cc2)C(=O)C1CC(=O)Nc1cc(OC)cc(OC)c1 (stereo unspecified),inactive,–

Compound,Potency,"activity change, negative = inhibition"
CC1CCN(C(=O)Cn2nnnc2CN2CCOCC2)CC1,inactive,–
COc1ccc(-c2cn3cccnc3n2)cc1,–,-27.3% [at 5.75 µM]
COCc1c(C(=O)N/N=C\c2cccnc2)nnn1-c1nonc1N,inactive,–
CSc1nnc(C2CCCN(CC(=O)Nc3ccccc3N3CCOCC3)C2)n1C(C)C (stereo unspecified),inactive,–
COc1ccc(NC(=O)c2cc([N+](=O)[O-])ccc2NC(=O)CNC2CCCCC2C)c(OC)c1 (stereo unspecified),inactive,–
CCn1c(-c2ccoc2C)n[nH]c1=S,inactive,–
O=C(/C=C/c1ccc2c(c1)OCCO2)c1ccc(O)cc1,inactive,–
O=C(CSc1nc2[nH]ncc2c(=O)[nH]1)Nc1ccc(F)cc1,inactive,–
CCOC(=O)c1ccccc1NC(=O)CSc1nc2ccccc2c(=O)[nH]1,inactive,–
CC(Oc1cccc(Cl)c1)C(=O)Nc1ccc(S(=O)(=O)Nc2ncccn2)cc1 (stereo unspecified),inactive,–
COc1ccccc1C(=O)NNC(=O)c1ccc(NC(=O)c2ccccc2)cc1,inactive,–
COc1ccccc1C(=O)N(Cc1ccc(C)o1)C1CCS(=O)(=O)C1 (stereo unspecified),inactive,–
O=C(CSc1ccccc1)Nc1nnc(/C=C/c2ccccc2)s1,inactive,–
CCCOc1cccc(C(=O)Nc2ccccc2C(=O)N2CCN(C)CC2)c1,inactive,–
CNS(=O)(=O)c1cccc(C(=O)NC2CCCc3ccccc32)c1 (stereo unspecified),inactive,–
CCOC(=O)Cc1csc(NC(=O)Nc2ccccc2)n1,inactive,–
Cc1cccc(NC(=O)N2CCCCCC2)c1C,inactive,–
Cc1ccc(-c2noc(-c3ccccc3C(=O)NCC3CCCO3)n2)cc1 (stereo unspecified),inactive,–
CCC(C)Sc1nc2c(cnn2-c2ccc(F)cc2)c(=O)[nH]1 (stereo unspecified),inactive,–
COc1ccc(Cl)cc1S(=O)(=O)N1CCC(O)(c2ccc(Cl)cc2)CC1,inactive,–
O=C(CCN1CCN(C/C=C/c2ccccc2)CC1)Nc1ccccc1Cl,inactive,–
NC(=O)C1CCCN(CC(=O)N2CCN(c3ccccc3)CC2)C1 (stereo unspecified),inactive,–
COc1ccccc1C(=O)NCC(=O)NCCSc1ccc(Br)cc1,inactive,–
